PubChem BioAssay (NCATS)
Several values for one entry are separate records, joined by “and”; a condition that tells them apart may be missing. Equal values may be shown once. Inconclusive results are not listed. Activity calls are given as the source filed them. The call rests on the fitted dose curve; in most records, active means well fitted curve in the direction sought with a large enough effect; inconclusive means small, poorly fitted or top-dose-only effect, or another doubt; inactive means no such curve, though single readings can be large; an effect the other way counts as inactive or inconclusive.

Tests used:
[1] = target: Cellular tumor antigen p53 (Homo sapiens) (UniProt P04637); assay: Primary qHTS for small molecule compounds that upregulate eGFP-tagged delta133p53alpha (in N-terminal) cells. (AID 2060322); details: NCI-H358 eGFP-delta133p53alpha fluorescence, 24 h; activation: hits give high values;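 further: cells pre-induced with doxycycline then dosed without doxycycline; series mostly up to about 56 µM; 0% = DMSO vehicle and 100% = reference activator; nearly all actives have a fitted effect of over 75% in size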
Chain of Cellular tumor antigen p53 (Homo sapiens) (P04637 whole entry, looked up): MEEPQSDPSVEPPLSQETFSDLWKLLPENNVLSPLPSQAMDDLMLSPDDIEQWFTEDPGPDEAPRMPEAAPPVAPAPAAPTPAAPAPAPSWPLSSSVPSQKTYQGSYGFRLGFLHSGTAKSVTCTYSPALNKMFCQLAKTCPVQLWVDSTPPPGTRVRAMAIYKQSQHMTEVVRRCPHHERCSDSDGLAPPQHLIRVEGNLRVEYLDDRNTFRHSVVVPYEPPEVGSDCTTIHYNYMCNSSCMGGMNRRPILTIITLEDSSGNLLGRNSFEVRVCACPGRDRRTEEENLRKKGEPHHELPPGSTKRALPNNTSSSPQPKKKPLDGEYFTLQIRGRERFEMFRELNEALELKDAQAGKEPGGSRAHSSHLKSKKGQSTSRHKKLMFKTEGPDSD
Summary of the method: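 NCI-H358 cells pre-induced 24 h with 10 ng/ml doxycycline for eGFP-delta133p53alpha, plated dox-free and exposed 24 h at 37C to titrated compounds. Fixed, Hoechst-stained; gated GFP peak intensity by laser scanning cytometry, normalized to DMSO (0%) and 57.5 uM 5-azacytidine (100%).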

[2] = BET inhibitor-based combinations targeting novel dependencies in MECOM-rearranged (r) AML: SET-2 cell line (AID 2202231); details: SET-2 AML cells viability, CellTiter-Glo luminescence, 48 h; viability: hits give low values, concentration not given here; further: nearly all actives have a fitted effect of over 35% in size; further: potency means the concentration at half of the fitted maximal effect;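 on viability: plate controls were DMSO treated cells for no effect and wells without cells for full effect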
Summary of the method: (§1)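 500 cells/well; 11-pt dose curve; 48 h, standard incubator; CellTiter-Glo luminescence after 15 min RT; DMSO/empty-well normalization; AUC plus Z-AUC (mean-centered within each line).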

[3] = BET inhibitor-based combinations targeting novel dependencies in MECOM-rearranged (r) AML: OCI-AML3 cell line (AID 2202232); details: Potency: OCI-AML3 viability; further: nearly all actives have a fitted effect of over 35% in size; further: potency means the concentration at half of the fitted maximal effect
Summary of the method: as §1

[4] = BET inhibitor-based combinations targeting novel dependencies in MECOM-rearranged (r) AML: MV-4-11 cell line (AID 2202233); further: nearly all actives have a fitted effect of over 45% in size; further: potency means the concentration at half of the fitted maximal effect
Summary of the method: (§2)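 Cells were plated at 500 per well and exposed to each drug across an 11-point dose range for 48 hr at standard incubator conditions. Viability was read by CellTiter-Glo luminescence, and activity was expressed as AUC and per-cell-line Z-transformed AUC.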

[5] = BET inhibitor-based combinations targeting novel dependencies in MECOM-rearranged (r) AML: HNT-34 cell line (AID 2202234); further: nearly all actives have a fitted effect of over 35% in size; further: potency means the concentration at half of the fitted maximal effect
Summary of the method: as §2

[6] = BET inhibitor-based combinations targeting novel dependencies in MECOM-rearranged (r) AML: UCSD-AML1 cell line (AID 2202235); further: nearly all actives have a fitted effect of over 40% in size; further: potency means the concentration at half of the fitted maximal effect
Summary of the method: as §2

[7] = BET inhibitor-based combinations targeting novel dependencies in MECOM-rearranged (r) AML: AML-191 cell line (AID 2202236; further: nearly all actives have a fitted effect of over 35% in size; further: potency means the concentration at half of the fitted maximal effect)
Summary of the method: as §1

[8] = BET inhibitor-based combinations targeting novel dependencies in MECOM-rearranged (r) AML: AML-194 cell line (AID 2202237; further: nearly all actives have a fitted effect of over 40% in size; further: potency means the concentration at half of the fitted maximal effect)
Summary of the method: as §1

COc1cccc(OC)c1-c1cc(C(=O)NC2(C(=O)O)C3CC4CC(C3)CC2C4)nn1-c1ccnc2cc(Cl)ccc12 (centres undefined)
inactive: activation [1] -14.3% | viability [2] 114% | Potency [3] | Potency [4] | Potency [5] | Potency [6] | Potency [7] | Potency [8]

O=C(NC(Cc1cc(=O)[nH]c2ccccc12)C(=O)O)c1ccc(Cl)cc1 (centres undefined)
inactive: activation [1] -0.837% and -7.77% | viability [2] 120% | Potency [3] | Potency [4] | Potency [5] | Potency [6] | Potency [7] | Potency [8]

CC#CCn1c(N2CCC[C@@H](N)C2)nc2c1c(=O)n(Cc1nc(C)c3ccccc3n1)c(=O)n2C
inactive: activation [1] 6.37% | viability [2] 113% | Potency [3] | Potency [4] | Potency [5] | Potency [6] | Potency [7] | Potency [8]

COc1ccc(S(=O)(=O)Nc2cc(-c3c(O)ccc4ccccc34)c(O)c3ccccc23)cc1
inactive: activation [1] 23.1%
active: Potency [2] 11.8 µM | Potency [3] 2.63 µM | Potency [4] 0.833 µM | Potency [5] 1.66 µM | Potency [6] 3.72 µM | Potency [7] 1.86 µM | Potency [8] 1.66 µM

CCN1CCN(CC(=O)Nc2ccc(-c3cccc4c(=O)cc(N5CCOCC5)oc34)c3sc4ccccc4c23)CC1
inactive: activation [1] -18.4%
active: Potency [2] 8.11 µM | Potency [3] 2.57 µM | Potency [4] 1.44 µM | Potency [5] 5.74 µM | Potency [6] 2.57 µM | Potency [7] 5.74 µM | Potency [8] 3.23 µM

CCCCCN=C(N)N/N=C/c1c[nH]c2ccc(OC)cc12
active: Potency [2] 23.5 µM | Potency [3] 8.33 µM | Potency [4] 8.33 µM | Potency [5] 9.34 µM | Potency [6] 16.6 µM | Potency [7] 18.6 µM | Potency [8] 20.9 µM
inactive: activation [1] 9.6%

OCCN1C[C@H](O)[C@@H](O)[C@H](O)[C@H]1CO
inactive: activation [1] -10.9% | viability [2] 115% | Potency [3] | Potency [4] | Potency [5] | Potency [6] | Potency [7] | Potency [8]

COc1ccc(CCN(C)CCCOc2ccc(S(=O)(=O)c3[nH]c4ccccc4c3C(C)C)cc2)cc1OC
active: Potency [2] 26.3 µM | Potency [3] 16.6 µM | Potency [4] 11.8 µM | Potency [5] 18.6 µM | Potency [6] 14.8 µM | Potency [7] 18.6 µM | Potency [8] 14.8 µM
inactive: activation [1] -2.61%

O=C(NCCCCN1CCOCC1)c1cc2ccccc2o1
inactive: activation [1] 15.9% | viability [2] 111% | Potency [3] | Potency [4] | Potency [5] | Potency [6] | Potency [7] | Potency [8]

Cc1cnc(Nc2ccc(N3CCN(C)CC3)cc2)nc1Nc1cccc(S(=O)(=O)NC(C)(C)C)c1
active: Potency [2] 2.63 µM | Potency [3] 5.25 µM | Potency [4] 0.662 µM | Potency [5] 0.833 µM | Potency [6] 1.86 µM | Potency [7] 2.63 µM | Potency [8] 2.95 µM
inactive: activation [1] 28.8%

Cc1cc(=O)oc2cc(O)ccc12
inactive: activation [1] -17.5% and -1.39% | viability [2] 111% | Potency [3] | Potency [4] | Potency [5] | Potency [6] | Potency [7] | Potency [8]

CC[C@]1(O)C[C@H]2CN(CCc3c([nH]c4ccccc34)[C@@](C(=O)OC)(c3cc4c(cc3OC)N(C=O)[C@H]3[C@@](O)(C(=O)OC)[C@H](OC(C)=O)[C@]5(CC)C=CCN6CC[C@]43[C@@H]65)C2)C1
inactive: activation [1] 54.7%
active: Potency [2] 0.833 µM | Potency [3] 0.166 µM | Potency [4] 0.166 µM | Potency [5] 0.209 µM | Potency [6] 0.235 µM | Potency [7] 0.263 µM | Potency [8] 0.296 µM

COC1CCC(C(=O)c2ccc3nc4c(cc3c2)CCCO4)CC1 (centres undefined)
inactive: activation [1] -1.02% | viability [2] 105% | Potency [3] | Potency [4] | Potency [5] | Potency [6] | Potency [7] | Potency [8]

COCCCOc1cc(C[C@@H](C[C@H](N)[C@@H](O)C[C@H](C(=O)NCC(C)(C)C(N)=O)C(C)C)C(C)C)ccc1OC
inactive: activation [1] -7.53% and 23.3% | viability [2] 124% | Potency [3] | Potency [4] | Potency [5] | Potency [6] | Potency [7] | Potency [8]

OC[C@H]1O[C@@H](O[C@@H]2[C@@H](CO)O[C@](O)(CO)[C@H]2O)[C@H](O)[C@@H](O)[C@H]1O
inactive: activation [1] 10% | viability [2] 108% | Potency [3] | Potency [4] | Potency [5] | Potency [6] | Potency [7] | Potency [8]

C/C=C/C(=O)N(CC)c1ccccc1C
inactive: activation [1] -2.82% | viability [2] 107% | Potency [3] | Potency [4] | Potency [5] | Potency [6] | Potency [7] | Potency [8]

c1cc(-c2cnn3cc(-c4ccc(OCCN5CCCCC5)cc4)cnc23)ccn1
active: Potency [2] 8.33 µM | Potency [3] 8.33 µM | Potency [4] 0.0833 µM | Potency [5] 1.66 µM | Potency [6] 9.34 µM | Potency [7] 8.33 µM | Potency [8] 9.34 µM
inactive: activation [1] 46.6%

O=C(/C=C\n1cnc(-c2cc(C(F)(F)F)cc(C(F)(F)F)c2)n1)NNc1cnccn1
active: Potency [2] 0.742 µM | Potency [3] 1.18 µM | Potency [4] 0.525 µM | Potency [5] 0.934 µM | Potency [6] 0.372 µM | Potency [7] 0.468 µM | Potency [8] 0.372 µM
inactive: activation [1] 24.8%
